From PubChem BioAssay (Tox21) come the findings set out here.

Molecules are shown by their SMILES. A number with no mark means an inactive call. Records with an inconclusive call do not appear. Active and inactive are the calls of the source. Unless noted, the call rests on the fitted dose curve; in most records, active means well fitted curve in the direction sought with a large enough effect in the repeat runs; inconclusive means weak or mixed curves; inactive means no such curve, though single readings can be large; an effect the other way counts as inactive or inconclusive.

The nature of assay [1]: qHTS assay to identify small molecule antagonists of the androgen receptor (AR) signaling pathway using the MDA cell line in the presence of 0.5 nM R1881 - cell viability counter screen (AID 1259242). Further: nearly all actives have a fitted effect of over 45% in size. An outline of the steps: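 Concentration-response screen of compounds for toxicity in MDA-kb2 reporter cells: 16 hr at 37C with 0.5 nM R1881, endpoint live-cell protease fluorescence measured in the reporter wells.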

The target in assay [2] is Estrogen receptor (Homo sapiens) (UniProt P03372). Kind of assay: qHTS assay to identify small molecule antagonists of the estrogen receptor alpha (ER-alpha) signaling pathway using the BG1 cell line in the presence of 0.1 nM 17-beta-estradiol (AID 1259244). Further: nearly all actives have a fitted effect of over 50% in size. An outline of the steps: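 Compounds were tested against 0.1 nM (final) 17beta-estradiol in VM7Luc4E2 cells, which express full-length ER-alpha and an ERE-luciferase reporter; luminescence was recorded following 22 h exposure.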
Sequence of Estrogen receptor (Homo sapiens) (P03372 whole entry, looked up): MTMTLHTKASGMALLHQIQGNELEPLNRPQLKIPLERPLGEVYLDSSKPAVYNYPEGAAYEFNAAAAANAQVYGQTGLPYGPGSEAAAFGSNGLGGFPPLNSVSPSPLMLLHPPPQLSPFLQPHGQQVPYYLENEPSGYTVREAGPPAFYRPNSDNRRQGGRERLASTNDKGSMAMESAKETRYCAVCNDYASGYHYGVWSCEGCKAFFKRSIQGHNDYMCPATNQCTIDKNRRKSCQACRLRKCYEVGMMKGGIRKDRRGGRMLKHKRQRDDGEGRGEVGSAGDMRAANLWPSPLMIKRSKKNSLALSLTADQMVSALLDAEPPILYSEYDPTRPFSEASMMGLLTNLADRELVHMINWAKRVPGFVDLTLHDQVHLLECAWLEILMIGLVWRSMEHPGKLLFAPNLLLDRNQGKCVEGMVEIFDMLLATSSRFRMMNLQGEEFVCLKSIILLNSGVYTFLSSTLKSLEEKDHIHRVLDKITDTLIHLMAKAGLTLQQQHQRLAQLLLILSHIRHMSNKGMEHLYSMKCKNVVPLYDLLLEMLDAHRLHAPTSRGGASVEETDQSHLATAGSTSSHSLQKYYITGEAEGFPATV

A short description of assay [3]: qHTS assay to identify small molecule HDAC inhibitors (AID 1259364). Further: potency means the concentration at half of the fitted maximal effect.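 Further: wild-type HCT-116 cells with endogenous class I/II HDAC activity; nearly all actives have a fitted effect of over 45% in size.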 On activity change, negative = inhibition: top concentration of the series differs between compounds. In outline: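 Screening used wild-type human colon HCT-116 cells incubated overnight, dosed with compounds for 2 hours, and assayed with a homogeneous luminogenic HDAC I/II reagent for 30 minutes at room temperature.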
(In general: qHTS replaces the single test concentration by a dilution series.)

Assay [4] can be described thus: qHTS assay to identify small molecule HDAC inhibitors - cell viability counter screen (AID 1259365). Further: series mostly up to about 92 µM; nearly all actives have a fitted effect of over 50% in size. An outline of the steps: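 Cytotoxicity was gauged in wild-type HCT-116 cells after a brief 2hr treatment with DMSO-dissolved compounds at 37C and 5% CO2, using CellTiter-Glo luminescence developed for 30min at room temperature.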
Assay [5] in a line: qHTS assay to identify small molecule agonists of the sonic hedgehog signaling (Shh) pathway - cell viability counter screen (AID 1259366). Further: nearly all actives have a fitted effect of over 50% in size. An outline of the steps:
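Stable Gli1-Luc NIH/3T3 clone, 2,000 cells/well. Compound exposure 24hr at 37C. Read-out: CellTiter-Fluor fluorescence.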

The nature of assay [6]: qHTS assay to identify small molecule antagonists of the sonic hedgehog signaling (Shh) pathway - cell viability counter screen (AID 1259367). Further: nearly all actives have a fitted effect of over 55% in size. An outline of the steps:
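Viability was read by CellTiter-Fluor fluorescence in the same wells, reagent added 23 hr into compound treatment and incubated 1 hr at 37C. The 3T3 Gli1-Luc reporter cells (2,000/well) received conditioned medium after compound and ran 24 hr.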

Assay [7] is described as follows: qHTS assay to identify small molecule antagonists of the sonic hedgehog signaling (Shh) pathway (AID 1259369; calls by dose curve; further: nearly all actives have a fitted effect of over 45% in size; further: potency means the concentration at half of the fitted maximal effect). In outline:
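NIH/3T3 stable Gli1-Luc clone, 2,000 cells/well, 4hr settle; cpd + conditioned medium 24hr; Luc reagent 30min RT; luminescence.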

A short description of assay [8]: qHTS assay to identify small molecule phospholipidosis (PLD) inducers (AID 1259344; active means well fitted curve in the direction sought with a large enough effect; an effect the other way counts as inactive or inconclusive). In outline: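 Phospholipid accumulation was scored by imaging: fixed, Hoechst-counterstained HepG2 cells stained with LipidTOX Red after 24 h compound exposure at 37 C. Read-outs were pit count and pit intensity per well or per cell, with amiodarone and DMSO controls.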
Assay [9] in a line: qHTS assay to identify small molecule agonists of the sonic hedgehog signaling (Shh) pathway (AID 1259368; calls by dose curve;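 further: NIH/3T3-derived 3T3Gli1-Luc cells carrying a stable Gli1-driven firefly luciferase reporter; series mostly up to about 92 µM; nearly all actives have a fitted effect of over 15% in size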). In outline:
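Hedgehog pathway agonism scored by increased firefly luciferase luminescence in 3T3Gli1-Luc cells treated 24 hr at 37 C; detection used a 30 min room-temperature reagent incubation.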

In assay [10] the target is Androgen receptor (Homo sapiens) (UniProt P10275). Kind of assay: qHTS assay to identify small molecule antagonists of the androgen receptor (AR) signaling pathway using the MDA cell line in the presence of 0.5 nM R1881 (AID 1259243). Further: nearly all actives have a fitted effect of over 50% in size. In outline:
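With R1881 held at 0.5 nM (final), compound effects on MMTV-luciferase expression in MDA-kb2 cells were scored by luminescence after a 16 hr, 37C incubation.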
On the % scale 0 is the no-effect control and ±100 the full control effect.

Sequence of Androgen receptor (Homo sapiens) (P10275 whole entry, looked up): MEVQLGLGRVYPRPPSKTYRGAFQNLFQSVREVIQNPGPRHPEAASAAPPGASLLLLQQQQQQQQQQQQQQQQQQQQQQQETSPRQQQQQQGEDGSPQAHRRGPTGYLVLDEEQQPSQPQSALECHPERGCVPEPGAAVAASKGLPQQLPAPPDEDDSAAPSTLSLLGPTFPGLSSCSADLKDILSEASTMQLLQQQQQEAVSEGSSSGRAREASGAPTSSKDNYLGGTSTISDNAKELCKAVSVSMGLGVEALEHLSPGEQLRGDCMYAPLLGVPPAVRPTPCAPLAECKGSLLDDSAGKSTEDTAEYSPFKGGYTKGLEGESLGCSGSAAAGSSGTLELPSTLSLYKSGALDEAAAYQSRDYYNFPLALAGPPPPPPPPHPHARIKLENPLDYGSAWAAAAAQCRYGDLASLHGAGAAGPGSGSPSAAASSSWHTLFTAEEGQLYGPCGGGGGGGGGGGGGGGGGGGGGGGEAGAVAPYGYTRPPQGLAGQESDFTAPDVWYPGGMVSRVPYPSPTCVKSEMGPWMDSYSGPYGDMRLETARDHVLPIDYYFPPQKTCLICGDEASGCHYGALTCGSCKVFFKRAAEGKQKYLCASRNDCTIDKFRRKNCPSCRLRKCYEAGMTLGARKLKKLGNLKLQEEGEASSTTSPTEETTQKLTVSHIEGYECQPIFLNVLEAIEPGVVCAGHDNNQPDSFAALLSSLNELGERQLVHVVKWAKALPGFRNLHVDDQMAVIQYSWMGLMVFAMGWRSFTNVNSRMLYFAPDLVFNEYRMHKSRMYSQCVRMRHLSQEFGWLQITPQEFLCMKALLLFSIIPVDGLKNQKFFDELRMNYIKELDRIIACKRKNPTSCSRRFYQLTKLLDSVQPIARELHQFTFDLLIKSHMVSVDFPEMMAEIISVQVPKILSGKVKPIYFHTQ

Turning to `O=C(/N=N/C(=O)OCc1ccccc1)OCc1ccccc1`, the outcome in assay [1] and in [4] was inactive. The Potency result in assay [2], in assay [3], in assay [5], in assay [6] and in assay [7] was “inactive” throughout.

In the case of `CCCCNc1ccc(C(=O)OCCN(C)C)cc1`, the outcome in [1], in assay [8], in assay [4] and in assay [9] was inactive. The Potency result in assay [3], in assay [5], in assay [6] and in assay [7] was “inactive” each time.

As to `CC(C)OC(=O)CCCCC(=O)OC(C)C`, the result in assay [1], in assay [4] and in [9] was inactive. In addition, the Potency result in assay [2], in [3], in assay [5] and in assay [7] was “inactive” throughout.

As to `Brc1ccc(-c2ccccc2)cc1`, the result in assay [1], in assay [4] and in assay [9] was inactive. Moreover, the Potency result in [3], in assay [5] and in assay [6] was “inactive” each time.

On to `CC(C)(C)c1nnc(NS(=O)(=O)c2ccc(N)cc2)s1`, for which the Potency entry in [10], in assay [2], in [3], in [5], in assay [6] and in [7] was “inactive” each time. Besides, the outcome in [4] and in assay [9] was inactive.

In the case of `CC(=O)c1sc(C)nc1C`, the outcome in assay [1] and in assay [4] was inactive. For the same molecule, the Potency result in assay [3], in assay [5], in assay [6] and in assay [7] was “inactive” in each case.

As for `C=Cc1ccccn1`, the result in assay [1], in [4] and in assay [9] was inactive. Further, the Potency entry in assay [3], in assay [5], in assay [6] and in assay [7] was “inactive” throughout.

For the molecule `CC(C)=CCOC(=O)c1ccccc1`, the outcome in assay [1], in assay [4] and in [9] was inactive. The Potency entry in assay [3], in [5], in assay [6] and in assay [7] was “inactive” throughout.

`CCc1ccc(C=O)cc1`: the outcome in [1], in assay [4] and in assay [9] was inactive. Besides, the Potency result in assay [3], in assay [5], in [6] and in [7] was “inactive” throughout.

For the molecule `CC(C)(C)OC(=O)c1ccc(O)cc1`, the result in assay [1], in assay [4] and in assay [9] was inactive. Further, the Potency result in assay [5] and in [6] was “inactive” in each case.

For `CC(COC(C)(C)C)OCCCO` (stereo not given), the result in [1] and in assay [4] was inactive. Also, the Potency entry in assay [3], in assay [5], in [6] and in [7] was “inactive” throughout.

Regarding `CCCC/C=C\CCCCCCCCCC=O`, the outcome in [1], in assay [4] and in assay [9] was inactive. For the same molecule, the Potency result in [3], in assay [5], in [6] and in assay [7] was “inactive” in each case.

`O=C(O)c1cc(Br)c(O)c(Br)c1`: the result in assay [1], in assay [4] and in [9] was inactive. The Potency result in [3], in [5], in assay [6] and in assay [7] was “inactive” each time.

Take `O=Cc1ccc(Cl)c(Cl)c1`: the outcome in assay [1], in assay [4] and in assay [9] was inactive. In addition, the Potency entry in assay [3], in [5], in assay [6] and in [7] was “inactive” in each case.

Take `CCCOC(OCCC)OCCC`: the result in assay [1], in assay [4] and in assay [9] was inactive. Moreover, the Potency result in assay [3], in assay [5], in assay [6] and in [7] was “inactive” each time.

As for `C#CC(C)N(C)C(=O)Nc1ccc(Cl)cc1` (stereo not given), the Potency result in assay [10], in [5], in [6] and in assay [7] was “inactive” each time. For the same molecule, the molecule was called inactive in assay [4] and in assay [9].

As to `CC(C)(C)c1cc(CCC(=O)NN)cc(C(C)(C)C)c1O`, the result in assay [1], in assay [4] and in assay [9] was inactive. The Potency result in [3], in [5], in assay [6] and in assay [7] was “inactive” throughout.

Regarding `c1ccc2c(c1)ccc1c3ccccc3ccc21`, the outcome in [1], in assay [4] and in assay [9] was inactive. The Potency result in assay [5], in assay [6] and in [7] was “inactive” throughout.

Take `CCCCCOC(=O)CCC`: the result in assay [1], in [4] and in assay [9] was inactive. The Potency result in [3], in [5], in [6] and in assay [7] was “inactive” throughout.

As for `C=C(C)C(=O)OCCNC(C)(C)C`, the outcome in [1], in assay [4] and in assay [9] was inactive. Also, the Potency result in [3], in assay [5], in assay [6] and in [7] was “inactive” throughout.

Take `CC(=O)Nc1cccc(C)c1`: the result in assay [1], in assay [4] and in [9] was inactive. In addition, the Potency result in assay [3], in assay [5], in assay [6] and in [7] was “inactive” in each case.

Regarding `OC[C@H](Cc1cccc(O)c1)[C@H](CO)Cc1cccc(O)c1`, the outcome in assay [1], in assay [4] and in assay [9] was inactive. For the same molecule, the Potency result in assay [3] and in assay [5] was “inactive” each time. Also, the Potency in [7] is 62.6 µM (active).

For the molecule `COC(=O)C1CC(=O)C(C(=O)OC)CC1=O` (stereo not given), the viability change, negative = cytotoxic in assay [1] was 1.05% [at 8.39 µM]; in [5] it was 11.2% [at 8.39 µM]; in assay [6], 1.71% [at 8.39 µM]. In addition, the figures for the activity change, negative = inhibition in assay [3] and in [7] were -0.18% [at 8.39 µM] and 0.93% [at 8.39 µM], respectively. In assay [4], the activity change, negative = cytotoxicity was 0.106% [at 8.39 µM]. Moreover, the activity change in assay [9] is -2.11% [at 8.39 µM].

Take `CC(=O)Nc1ccc(S(=O)(=O)Cl)cc1`: the outcome in assay [1] and in assay [4] was inactive. The Potency entry in assay [3], in assay [5], in [6] and in [7] was “inactive” each time.

`C=CCCCCCCCCCCCC`: the outcome in assay [1], in assay [4] and in [9] was inactive. Besides, the Potency result in assay [3], in [5], in assay [6] and in assay [7] was “inactive” each time.

As for `CC1(CO)CN(c2ccccc2)NC1=O` (stereo not given), the outcome in [1], in assay [4] and in assay [9] was inactive. Further, the Potency in [3] is 24.3 µM (active). The Potency entry in assay [5], in assay [6] and in [7] was “inactive” each time.
